Of roughly 8,800 targets only a part is listed; those with a hit were picked by preference. About 0.5% of all pairs of compound and target were hits.
Each target was assayed with C1COCCN1CCN2C3=CC=CC=C3N=C2NC(=O)C4=CC(=CC=C4)[N+](=O)[O-] [IRAK-1-4 Inhibitor I] (assay: log2 fold change, soluble protein after heating vs DMSO (PISA); higher = thermal stabilisation; K562 lysate, 10 uM; active = over 0.2 and 3.5 SD of the protein, either way, in both replicates (recomputed)).
Method in brief: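 To prepare the extract, K562 pellets were dounce-homogenised in PBS pH 7.4 with 1 mM MgCl2, giving crude material at 1 mg/mL protein. This was treated with 10 μM compound for 30 min, then heated in aliquots for 3 min over 48°C-58°C before pooling and addition of NP-40 to 0.5% at 4°C. Centrifugation at 21,000xg for 90 min left soluble protein in the supernatant, which TMTpro 16plex LC-MS/MS quantified with equalised channel sums. Results are log-two fold changes in thermal stability compared with solvent controls, from duplicates.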

Chain of UniProt Q9H892 (Q9H892 whole entry, looked up): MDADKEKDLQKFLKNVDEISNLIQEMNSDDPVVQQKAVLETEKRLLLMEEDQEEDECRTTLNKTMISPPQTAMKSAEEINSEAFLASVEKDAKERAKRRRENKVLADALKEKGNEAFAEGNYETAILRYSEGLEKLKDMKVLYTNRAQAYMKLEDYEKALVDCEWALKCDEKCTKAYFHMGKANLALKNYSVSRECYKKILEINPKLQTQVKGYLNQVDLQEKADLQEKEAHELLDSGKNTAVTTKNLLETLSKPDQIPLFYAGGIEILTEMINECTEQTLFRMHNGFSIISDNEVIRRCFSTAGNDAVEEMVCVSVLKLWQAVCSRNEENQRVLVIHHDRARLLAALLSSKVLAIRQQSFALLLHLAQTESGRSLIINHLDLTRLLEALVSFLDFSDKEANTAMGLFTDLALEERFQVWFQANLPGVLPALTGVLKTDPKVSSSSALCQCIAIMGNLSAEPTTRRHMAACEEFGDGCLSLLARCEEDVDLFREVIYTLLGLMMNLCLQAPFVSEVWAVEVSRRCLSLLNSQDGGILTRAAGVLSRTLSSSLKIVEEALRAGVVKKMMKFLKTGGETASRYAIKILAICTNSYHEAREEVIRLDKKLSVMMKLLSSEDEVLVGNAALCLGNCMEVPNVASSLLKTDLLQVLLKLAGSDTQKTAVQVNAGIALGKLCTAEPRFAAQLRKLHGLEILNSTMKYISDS
Chain of UniProt Q01085 (Q01085 whole entry, looked up): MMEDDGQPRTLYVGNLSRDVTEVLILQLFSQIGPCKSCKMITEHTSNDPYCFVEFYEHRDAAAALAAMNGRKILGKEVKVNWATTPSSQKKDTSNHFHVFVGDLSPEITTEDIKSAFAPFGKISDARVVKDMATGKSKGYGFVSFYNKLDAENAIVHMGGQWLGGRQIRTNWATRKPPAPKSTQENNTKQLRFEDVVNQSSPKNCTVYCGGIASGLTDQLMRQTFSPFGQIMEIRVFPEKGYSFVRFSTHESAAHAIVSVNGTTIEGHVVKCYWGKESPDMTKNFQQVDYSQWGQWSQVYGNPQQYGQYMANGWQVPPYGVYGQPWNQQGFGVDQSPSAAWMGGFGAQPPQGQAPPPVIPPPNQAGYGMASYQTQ
Chain of UniProt Q53H54 (Q53H54 whole entry, looked up): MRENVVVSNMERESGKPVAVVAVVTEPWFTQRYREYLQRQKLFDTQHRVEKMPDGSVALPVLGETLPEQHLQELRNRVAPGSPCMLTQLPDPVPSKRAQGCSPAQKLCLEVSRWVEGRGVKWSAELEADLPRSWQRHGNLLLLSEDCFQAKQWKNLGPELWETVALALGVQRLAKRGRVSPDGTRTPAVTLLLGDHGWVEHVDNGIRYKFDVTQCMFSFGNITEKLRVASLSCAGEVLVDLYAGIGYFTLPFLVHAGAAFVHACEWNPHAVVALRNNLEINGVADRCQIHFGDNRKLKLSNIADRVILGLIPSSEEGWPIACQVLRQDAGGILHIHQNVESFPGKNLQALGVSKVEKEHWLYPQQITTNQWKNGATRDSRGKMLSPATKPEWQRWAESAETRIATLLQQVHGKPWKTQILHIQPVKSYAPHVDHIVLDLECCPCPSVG
Chain of UniProt Q96CW5 (Q96CW5 whole entry, looked up): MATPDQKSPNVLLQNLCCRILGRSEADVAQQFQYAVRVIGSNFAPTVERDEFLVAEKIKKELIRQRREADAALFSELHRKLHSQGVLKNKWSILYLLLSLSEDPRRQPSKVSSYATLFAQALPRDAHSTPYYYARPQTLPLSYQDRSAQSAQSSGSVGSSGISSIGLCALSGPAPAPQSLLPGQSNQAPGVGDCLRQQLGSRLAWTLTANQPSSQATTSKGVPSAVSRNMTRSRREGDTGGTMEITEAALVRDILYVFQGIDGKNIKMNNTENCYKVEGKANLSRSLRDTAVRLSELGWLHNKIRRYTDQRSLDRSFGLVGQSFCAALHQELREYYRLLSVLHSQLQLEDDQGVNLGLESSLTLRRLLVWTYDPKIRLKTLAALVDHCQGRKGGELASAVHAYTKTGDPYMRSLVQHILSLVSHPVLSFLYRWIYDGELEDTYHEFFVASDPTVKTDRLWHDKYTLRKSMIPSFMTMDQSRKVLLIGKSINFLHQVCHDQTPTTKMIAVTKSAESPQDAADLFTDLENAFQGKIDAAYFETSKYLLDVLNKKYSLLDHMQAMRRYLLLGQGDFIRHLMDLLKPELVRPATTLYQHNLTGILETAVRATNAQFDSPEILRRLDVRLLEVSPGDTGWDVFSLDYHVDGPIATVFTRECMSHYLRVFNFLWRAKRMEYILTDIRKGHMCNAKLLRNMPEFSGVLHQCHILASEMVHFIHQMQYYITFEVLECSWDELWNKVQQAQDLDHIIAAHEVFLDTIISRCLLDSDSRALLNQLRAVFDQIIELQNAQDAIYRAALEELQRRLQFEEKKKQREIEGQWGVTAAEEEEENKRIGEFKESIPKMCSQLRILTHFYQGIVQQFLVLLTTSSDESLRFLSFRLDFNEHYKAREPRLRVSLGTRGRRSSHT
Chain of UniProt Q9P0S9 (Q9P0S9 whole entry, looked up): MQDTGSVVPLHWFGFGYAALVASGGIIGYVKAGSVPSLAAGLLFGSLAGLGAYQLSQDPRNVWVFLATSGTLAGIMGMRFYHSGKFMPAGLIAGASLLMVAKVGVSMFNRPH
Chain of UniProt Q07157 (Q07157 whole entry, looked up): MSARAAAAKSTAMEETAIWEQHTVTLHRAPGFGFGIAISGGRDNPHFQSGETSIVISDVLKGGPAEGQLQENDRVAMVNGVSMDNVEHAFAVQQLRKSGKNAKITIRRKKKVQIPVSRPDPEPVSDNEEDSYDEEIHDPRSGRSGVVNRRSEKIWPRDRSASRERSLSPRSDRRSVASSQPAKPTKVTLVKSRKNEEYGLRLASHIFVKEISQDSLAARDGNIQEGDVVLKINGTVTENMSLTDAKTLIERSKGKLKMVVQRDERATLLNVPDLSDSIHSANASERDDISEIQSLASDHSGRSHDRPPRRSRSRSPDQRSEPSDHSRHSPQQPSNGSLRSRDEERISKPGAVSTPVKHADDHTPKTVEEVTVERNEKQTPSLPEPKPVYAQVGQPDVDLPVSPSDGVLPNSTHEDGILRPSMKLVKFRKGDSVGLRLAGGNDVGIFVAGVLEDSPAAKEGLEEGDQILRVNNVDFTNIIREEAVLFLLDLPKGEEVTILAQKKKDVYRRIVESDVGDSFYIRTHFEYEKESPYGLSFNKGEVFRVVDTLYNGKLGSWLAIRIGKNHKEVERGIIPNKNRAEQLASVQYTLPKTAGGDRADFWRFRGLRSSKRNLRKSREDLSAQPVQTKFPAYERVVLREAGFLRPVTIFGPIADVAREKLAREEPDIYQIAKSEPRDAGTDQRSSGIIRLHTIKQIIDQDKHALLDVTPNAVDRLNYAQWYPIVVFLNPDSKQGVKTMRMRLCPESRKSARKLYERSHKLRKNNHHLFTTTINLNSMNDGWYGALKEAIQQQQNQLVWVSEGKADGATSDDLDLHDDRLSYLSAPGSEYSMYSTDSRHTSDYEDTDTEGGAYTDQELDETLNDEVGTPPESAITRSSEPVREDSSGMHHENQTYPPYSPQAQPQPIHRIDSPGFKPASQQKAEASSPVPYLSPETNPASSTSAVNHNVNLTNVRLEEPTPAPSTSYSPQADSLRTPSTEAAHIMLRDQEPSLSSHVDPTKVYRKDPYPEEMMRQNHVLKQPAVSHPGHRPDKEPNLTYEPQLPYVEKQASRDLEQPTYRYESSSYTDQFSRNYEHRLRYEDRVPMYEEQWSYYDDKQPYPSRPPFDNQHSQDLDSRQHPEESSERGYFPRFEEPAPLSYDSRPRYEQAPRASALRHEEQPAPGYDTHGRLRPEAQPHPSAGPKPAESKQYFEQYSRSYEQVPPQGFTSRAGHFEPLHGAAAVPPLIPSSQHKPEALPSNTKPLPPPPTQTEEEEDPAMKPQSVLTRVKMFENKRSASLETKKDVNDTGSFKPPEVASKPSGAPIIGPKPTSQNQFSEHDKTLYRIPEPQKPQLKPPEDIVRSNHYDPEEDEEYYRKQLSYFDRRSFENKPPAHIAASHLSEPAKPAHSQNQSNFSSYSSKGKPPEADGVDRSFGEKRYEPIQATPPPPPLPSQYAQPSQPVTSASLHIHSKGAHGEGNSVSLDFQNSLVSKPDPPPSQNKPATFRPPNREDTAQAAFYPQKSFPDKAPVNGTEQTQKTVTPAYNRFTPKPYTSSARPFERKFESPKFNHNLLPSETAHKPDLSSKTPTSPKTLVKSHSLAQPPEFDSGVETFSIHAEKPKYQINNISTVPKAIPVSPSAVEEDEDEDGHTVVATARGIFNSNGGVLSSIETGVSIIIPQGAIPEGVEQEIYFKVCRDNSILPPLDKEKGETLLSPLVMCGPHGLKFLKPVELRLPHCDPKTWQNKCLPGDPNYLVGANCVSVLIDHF
Chain of UniProt O95857 (O95857 whole entry, looked up): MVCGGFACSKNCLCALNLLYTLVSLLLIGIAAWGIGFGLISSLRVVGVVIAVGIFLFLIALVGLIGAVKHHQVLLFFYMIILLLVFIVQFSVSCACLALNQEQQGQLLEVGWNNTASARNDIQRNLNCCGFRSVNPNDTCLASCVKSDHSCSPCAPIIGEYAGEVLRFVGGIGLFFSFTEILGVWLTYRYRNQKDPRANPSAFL
Chain of UniProt P42167 (P42167 whole entry, looked up): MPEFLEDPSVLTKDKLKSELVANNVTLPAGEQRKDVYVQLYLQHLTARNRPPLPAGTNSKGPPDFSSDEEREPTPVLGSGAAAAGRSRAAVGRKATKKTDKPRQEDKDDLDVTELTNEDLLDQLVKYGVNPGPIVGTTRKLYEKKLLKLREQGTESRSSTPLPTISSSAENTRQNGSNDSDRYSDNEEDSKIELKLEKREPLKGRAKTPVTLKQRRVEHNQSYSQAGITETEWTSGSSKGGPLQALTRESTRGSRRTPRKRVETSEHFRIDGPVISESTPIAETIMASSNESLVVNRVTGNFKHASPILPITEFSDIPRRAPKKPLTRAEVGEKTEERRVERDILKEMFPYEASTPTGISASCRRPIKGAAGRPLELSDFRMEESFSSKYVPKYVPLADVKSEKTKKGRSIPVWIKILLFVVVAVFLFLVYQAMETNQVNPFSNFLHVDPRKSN

log2 fold change, inactive:
TOR3A (UniProt Q9H497) 0.021
TRAF2 isoform 2 (UniProt Q12933) 0.033
TBRG4 (UniProt Q969Z0) -0.009
TBL3 (UniProt Q12788) 0.01
UBE3B (UniProt Q7Z3V4) 0.019
TRA2A (UniProt Q13595) -0.102
TJP1 isoform 2 (UniProt Q07157) 0.015
TPM4 isoform 2 (UniProt P67936) -0.022
TUBGCP3 (UniProt Q96CW5) -0.054
TGOLN2 isoform 7 (UniProt O43493) 0.029
TSPAN13 (UniProt O95857) -0.051
TIMELESS (UniProt Q9UNS1) -0.032
TRMT2A (UniProt Q8IZ69) -0.007
TTC12 isoform 2 (UniProt Q9H892) 0.231
TMPO (UniProt P42167) -0.002
TBK1 (UniProt Q9UHD2) 0.082
TGFBRAP1 (UniProt Q8WUH2) -0.026
TMEM14C (UniProt Q9P0S9) 0.064
TMEM164 (UniProt Q5U3C3) 0.094
TPM3 (UniProt P06753) -0.019
TTI2 (UniProt Q6NXR4) 0.014
TBC1D23 (UniProt Q9NUY8) 0
TRIM25 (UniProt Q14258) -0.009
UBE2D1 (UniProt P51668) -0.038
TPP2 (UniProt Q5VZU9) 0.005
TRMT12 (UniProt Q53H54) -0.03
TCAF2 (UniProt A6NFQ2) -0.005
TRIM56 (UniProt Q9BRZ2) 0.062
TTC27 (UniProt Q6P3X3) -0.013
UBR5 (UniProt O95071) 0.001
TROAP (UniProt Q12815) -0.011
TUBGCP2 isoform 4 (UniProt Q9BSJ2) -0.041
TTC5 (UniProt Q8N0Z6) -0.008
TRIM33 (UniProt H0Y612) 0.176
TP53RK (UniProt Q96S44) -0.008
TFCP2 (UniProt Q12800) 0.035
TIAL1 isoform 2 (UniProt Q01085) 0.058
TRIM65 (UniProt Q6PJ69) -0.025
TTF2 (UniProt Q9UNY4) -0.006
TRAPPC9 isoform 2 (UniProt Q96Q05) 0.027
